Source: PubChem BioAssay
SENP6 block = blocks the human protease SENP6; Q9GZR1; Recombinant SENP6 catalytic domain, aminoluciferin luminescence; inhibition, % at 10 µM; 1.8% of 330,000 active;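 active = inhibition above about 50% at the single tested dose, limit read from the data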;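 also: plate controls were DMSO wells with enzyme for no effect and DMSO wells lacking enzyme for full effect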
SENP8 block-1 = SENP8 protease inhibition; 1.2% of 330,000 active; purified SENP8, Z-RLRGG-aminoluciferin cleavage, luminescence; inhibition, % at 10 µM; in the data active = inhibition above about 50%
Target sequence (Q96LD8 whole entry, looked up): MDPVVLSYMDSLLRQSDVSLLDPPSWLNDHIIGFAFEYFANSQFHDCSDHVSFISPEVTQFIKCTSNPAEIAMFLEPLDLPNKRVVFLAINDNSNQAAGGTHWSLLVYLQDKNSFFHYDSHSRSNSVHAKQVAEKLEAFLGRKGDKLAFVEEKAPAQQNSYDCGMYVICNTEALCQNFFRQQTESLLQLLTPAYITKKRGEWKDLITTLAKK
SENP7 inh = SENP7 protease inhibition; recombinant SENP7, Z-RLRGG-aminoluciferin luminescence, 40 min; inhibition, % at 5 µM; 1.5% of 330,000 active; AID 434973;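 active = inhibition above about 50% at the single test dose, limit read from the data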;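 also: plate controls were DMSO with enzyme for no effect and no enzyme buffer wells for full effect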
SENP8 block-2 = inhibitors of human SENP8 protease; Q96LD8; recombinant SENP8, Nedd8 substrate fluorescence; inhibition, % at 20 µM; 0.64% of 360,000 active; AID 602440; in the data active = inhibition mostly above about 40%, no sharp cut-off; inactive = mostly below about 27%
HSP90 inh = blocks HSP90-mediated luciferase refolding in reticulocyte lysate; 0.91% of 290,000 active; Rabbit reticulocyte lysate, luciferase refolding luminescence, 3 h; inhibition, % at 5.6 µM;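 active = inhibition above the screen-wide mean plus 3 SD, computed separately per campaign, cut at about 16% in these data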;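 also: 0% = DMSO wells and 100% = 60 µM geldanamycin wells; inhibitors lower the luminescence because luciferase stays unfolded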
HSP90 confirm = HSP90 inhibition, confirmation assay | shares compounds with HSP90 inh | rabbit reticulocyte lysate, luciferase refolding luminescence, 3 h | inhibition, % at 5.9 µM | 64% of 2,300 active | AID 1846; in the data active = inhibition above about 18%;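 also: 0% = vehicle wells and 100% = reference inhibitor wells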
luciferase ctr = counter-screen for HSP90 inhibitors: inhibitors of firefly luciferase; shares compounds with HSP90 inh; purified native firefly luciferase, luminescence; inhibition, % at 5.9 µM; 48% of 2,300 active; AID 1847;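 active = inhibition above the mean inhibition of all tested sample wells plus 3 SD, cut at about 10% in these data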;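 also: 0% = DMSO with luciferase and 100% = wells lacking luciferase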
SENP8 confirm = human SENP8 inhibition, confirmed; shares compounds with SENP7 inh; Recombinant SENP8, Z-RLRGG-aminoluciferin luminescence, 60 min; inhibition, % at 12.5 µM; 40% of 6,200 active;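 active = mean inhibition across replicates above about 50%, limit read from the data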
SENP6 conf = confirmation of human SENP6 protease inhibitors; shares compounds with SENP7 inh; recombinant SENP6, Z-RLRGG-aminoluciferin luminescence; inhibition, % at 12.5 µM; 58% of 6,200 active; AID 488915
SENP7 confirm = confirmation of human SENP7 protease inhibitors. AID 488917. 69% of 6,200 active. recombinant SENP7, Z-RLRGG-aminoluciferin luminescence, 40 min. inhibition, % at 12.5 µM. shares compounds with SENP7 inh
Casp3 SENP sel = selectivity test for SENP inhibitors: human caspase-3 inhibition | 60% of 6,200 active | inhibition, % at 12.5 µM | shares compounds with SENP7 inh | purified caspase-3, Z-DEVD-aminoluciferin luminescence, 60 min;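 active = mean inhibition above about 50%, limit read from the data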;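 also: plate controls were enzyme with DMSO for no effect and wells without caspase-3 for full effect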
Target sequence (P42574 28-227 limits assumed): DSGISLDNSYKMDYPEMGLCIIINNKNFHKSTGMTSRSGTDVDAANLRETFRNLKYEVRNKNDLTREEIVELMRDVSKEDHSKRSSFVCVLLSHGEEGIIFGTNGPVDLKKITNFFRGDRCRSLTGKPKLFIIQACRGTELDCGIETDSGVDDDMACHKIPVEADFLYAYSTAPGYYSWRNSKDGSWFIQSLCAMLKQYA
Luc interf = luminescence interference (SENP counter-screen); shares compounds with SENP7 inh; Pre-incubated SENP8/Z-RLRGG-aminoluciferin, luciferase luminescence interference; inhibition, % at 12.5 µM; 39% of 6,200 active; AID 488919;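 active = mean inhibition above about 50% when retested at one dose, limit read from the data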;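 also: plate controls were DMSO wells with completed reaction for no effect and substrate without enzyme for full effect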
Numbers without * were called inactive. An excerpt weighted towards active compounds, which were near 2.7% of everything screened.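 The calls were made as follows, unless noted: active = mean inhibition above about 50% in the one-dose retest (limit read from the data); inactive = the rest.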

Results for COc1ccc(OCC(=O)Nc2nccs2)cc1 ?
SENP6 block: 26.2; SENP8 block-1: 62.4*; SENP7 inh: 82.6*; SENP8 block-2: 12.7; HSP90 inh: 31.4*; HSP90 confirm: 60.0*; luciferase ctr: 39.3*; SENP8 confirm: 77.6*; SENP6 conf: 79.1*; SENP7 confirm: 95.4*; Casp3 SENP sel: 92.9*; Luc interf: 79.1*

Results for Cn1c(C(=O)N2CCCc3ccccc32)cc2c(=O)n3ccccc3nc21 ?
SENP6 block: -12.7; SENP8 block-1: -4.9; SENP7 inh: -6.6; HSP90 inh: 3.0

Results for Cc1cc(N)ccc1-n1nc2ccccc2n1 ?
SENP6 block: -16.6; SENP8 block-1: -5.0; SENP7 inh: 1.9; SENP8 block-2: -413.9

What do the screens show for `C=CCn1c2ccccc2c(=O)c2cc(C#CC3(O)CCCCC3)ccc21`?
SENP6 block: 75.8*; SENP8 block-1: 70.9*; SENP7 inh: 43.1; SENP8 block-2: -454.0; HSP90 inh: 19.4*; HSP90 confirm: 27.0*; luciferase ctr: 5.2; SENP8 confirm: 8.9; SENP6 conf: 78.7*; SENP7 confirm: 93.1*; Casp3 SENP sel: 59.9*; Luc interf: -3.5

Results for Cc1c(N=Cc2nc3ccccc3n2C)c(=O)n(-c2ccccc2)n1C ?
SENP6 block: 45.8; SENP8 block-1: 51.5*; SENP7 inh: 83.4*; SENP8 block-2: 26.1; HSP90 inh: 31.6*; HSP90 confirm: 37.4*; luciferase ctr: 26.0*; SENP8 confirm: 58.4*; SENP6 conf: 79.8*; SENP7 confirm: 99.1*; Casp3 SENP sel: 96.9*; Luc interf: 12.4

Results for COc1cccc(CNc2cccc3cccnc23)c1O ?
SENP6 block: 78.7*; SENP8 block-1: 80.3*; SENP7 inh: 66.3*; SENP8 block-2: 32.6; HSP90 inh: 20.3*; HSP90 confirm: -11.1; luciferase ctr: -30.2; SENP8 confirm: -5.9; SENP6 conf: 11.4; SENP7 confirm: 16.4; Casp3 SENP sel: 2.0; Luc interf: 14.1

What do the screens show for `Cc1nnc(NC(=O)c2ccc3c(c2)OCO3)s1`?
SENP6 block: 11.6; SENP8 block-1: 8.0; SENP7 inh: 14.6; SENP8 block-2: -5.1; HSP90 inh: 0.5

Results for Cc1cc(/C=N/Nc2ncnc(N)c2[N+](=O)[O-])c(C)n1-c1ccccc1 ?
SENP6 block: -0.4; SENP8 block-1: 94.5*; SENP7 inh: 97.0*; SENP8 block-2: 55.2*; HSP90 inh: 76.3*; HSP90 confirm: 95.4*; luciferase ctr: 91.6*; SENP8 confirm: 5.8; SENP6 conf: 60.7*; SENP7 confirm: 94.8*; Casp3 SENP sel: 51.5*; Luc interf: 10.9

Results for COc1ccc(/C=N/Nc2nc(C(=O)O)cs2)cc1 ?
SENP6 block: 92.9*; SENP8 block-1: 95.7*; SENP7 inh: 96.5*; SENP8 block-2: -119.7; HSP90 inh: 66.3*; HSP90 confirm: 90.4*; luciferase ctr: 74.3*; SENP8 confirm: 97.1*; SENP6 conf: 97.6*; SENP7 confirm: 102.1*; Casp3 SENP sel: 63.2*; Luc interf: 97.6*

Results for C=CCOC(=O)c1sc(NC(=O)c2ccc(OC)cc2)nc1C ?
SENP6 block: -29.9; SENP8 block-1: 1.0; SENP7 inh: 68.8*; SENP8 block-2: -125.8; HSP90 inh: 54.6*; HSP90 confirm: 60.3*; luciferase ctr: -10.9; SENP8 confirm: 14.4; SENP6 conf: 16.3; SENP7 confirm: 25.2; Casp3 SENP sel: 14.9; Luc interf: 4.4
